The structures appear in SMILES notation. Records with an inconclusive call do not appear. Unmarked numbers belong to inactive results. Calls of active or inactive are those of the source. The call rests on the fitted dose curve; in most records, active means well fitted cell-killing curve with a large enough effect; inconclusive means small, poorly fitted or top-dose-only effect; inactive means flat fitted curve, though single readings scatter.

This experiment is described as follows: HBEC Cell Viability Secondary Assay for qHTS Assay for Epigenetic Modulators. The settings on record: HBEC normal bronchial cells viability, ATP luminescence, 72 h; series mostly up to 46.1 µM; activity change, negative = viability loss: at the top concentration. From the text:
NIH Molecular Libraries Screening Centers Network [MLSCN] NIH Chemical Genomics Center [NCGC] MLSCN Grant: 1 X01 MH079860-01 Assay Provider: Elisabeth D. Martinez, University of Texas SW Medical Center NCGC Assay Overview: This secondary assay characterizes selected actives identified in the qHTS of the Locus Derepression (LDR) assay (PubChem AID 1865). The LDR assay detects the derepression of a GFP reporter that is stably integrated in a region of the genome of murine c127i mammary cells that is presumably silenced. Compounds that cause derepression of the locus to express GFP are identified by enumerating GFP positive cells using a laser-scanning microplate cytometer. Selected LDR actives were assayed for killing of HBEC, a patient-derived normal bronchial epithelial line matched to HCC4017 (Pubchem AID XXX), a nonsmall cell lung carcinoma line from the same patient. The HBEC line assays the cytoxicity of test compounds on normal lung cells. Cell viability was measured using a luminescence-based detection reagent that measures cellular ATP levels.
NCGC Assay Protocol Summary HBEC cells were seeded at 125 cells/5 uL/well in white, solid bottom, 1536 well plates (Greiner). After 16-hour incubation at 37deg C and 5% CO2, 23 nL of compound were transferred into the assay plate via a pin tool. Plates were incubated 72 hours at 37deg C and 5% CO2, then 3.5 uL/well CellTiter-Glo(R) (Promega) detection reagent was added, plates were incubated at ambient temperature for 10 minutes and luminescence was measured by a ViewLux (Perkin Elmer) reader. For further details, see Johnson, RL, Huang, W, Jadhav, A, Austin, CP, Inglese, J, Martinez, ED (2008). A quantitative high-throughput screen identifies potential epigenetic modulators of gene expression. Anal Biochem 375: 237-48. […]
`S=C(Nc1ccccc1)c1ccccn1`: the “activity change, negative = viability loss” value is -0.455%. For `O=C(N/N=C/c1ccccn1)c1cc(-c2ccc(Cl)cc2)nc2ccccc12`, the Potency was 7.05 µM (active). As for `C/C=C/c1ccc(OCC(=O)OCC(=O)NC2CC2)c(OC)c1`, the “activity change, negative = viability loss” value is -4.48%. As for `CCCC(=O)N1CCN(c2ccc(NC(=O)c3ccc([N+](=O)[O-])o3)cc2Cl)CC1`, the Potency is 0.705 µM (active).

As for `COc1ccc(NC(=O)CSc2nc3c(oc4ccccc43)c(=O)n2Cc2ccco2)cc1Cl`, the Potency is 7.05 µM (active). `O=C(NN1C(=O)c2ccccc2NC1c1ccc([N+](=O)[O-])o1)c1ccc([N+](=O)[O-])cc1` (stereo unspecified): the Potency is 3.97 µM (active). As to `CCc1nnc(NC(=O)c2cccc(C(=O)Nc3nnc(CC)s3)n2)s1`, the Potency is 0.705 µM (active). Still for that read-out and setting: with `N=c1n(CC(=O)c2ccc([N+](=O)[O-])cc2)c2ccccc2n1Cc1ccccc1Cl` the figure was 11.2 µM (active). For `O=C1C=C(Nc2ccc(Cl)cc2)C(=O)N1c1ccc(Cl)cc1`, the “activity change, negative = viability loss” value is -5.04%. With `CCC(=O)N1CCN(c2ccc(NC(=O)c3ccc([N+](=O)[O-])o3)cc2Cl)CC1`, the Potency was 0.705 µM (active). Take `COc1ccc2c(C)cc(SCC(=O)N(C)C3CCS(=O)(=O)C3)nc2c1` (stereo unspecified): the “activity change, negative = viability loss” value is -9.91%. On the same count and under the same terms, the same measure for `CN(C)S(=O)(=O)c1cccc(NC(=S)N/N=C/c2ccco2)c1`: 3.62%. As for `COc1ccccc1OCC(=O)N/N=C/C=C/c1ccc([N+](=O)[O-])o1`, the Potency is 9.96 µM (active). For the compound `CCOc1ccc(NC(=O)c2nc(S(=O)(=O)Cc3ccccc3F)ncc2Cl)cc1`, the Potency was 2.23 µM (active). For `C(=N\Nc1nc(-c2ccccn2)nc2ccccc12)/c1ccccc1`, the Potency is 3.15 µM (active).

Take `NC(=S)N/N=C/c1ncc(C(F)(F)F)cc1Cl`: the Potency was 6.28 µM (active). On to `COCCNC(=S)N/N=C(\C)c1ccccc1O`, for which the “activity change, negative = viability loss” value was -4.12%. For the compound `CCCCOC(=O)Cn1c2ccc(OC)cc2c2nc3ccccc3nc21`, the Potency was 14.1 µM (active).

Consider `CCOn1c(=O)c[n+]([O-])c2ccccc21`, for which the “activity change, negative = viability loss” value was 3.63%. Take `O=[N+]([O-])/C(C=Nc1ccccc1O)=C\Nc1ccccc1O`: the Potency was 28.1 µM (active). With `COc1cccc(N2CCN(S(=O)(=O)c3ccc(-n4cnnn4)cc3)CC2)c1`, the “activity change, negative = viability loss” value was -18.1%. `COc1ccc(C(=O)/C=C/Sc2nc3ccccc3o2)cc1`: the Potency was 3.15 µM (active). Turning to `CC1=C/C(=N\NC(=S)Nc2cccnc2)CC(C)(C)C1`, the Potency is 9.96 µM (active). The same measure, in the same setting: the same measure for `CC1=NN(c2nc3ccccc3[nH]2)C(=O)C1Cc1ccccc1` (stereo unspecified): 7.05 µM (active); for `Cc1ccc(C(C)C)c(OCc2ccc(C(=O)N/N=C/c3cccc(O)c3O)cc2)c1`: 14.1 µM (active); for `COc1cccc(/C=N/Nc2nc(Nc3ccccc3)nc(-n3nc(C)cc3C)n2)c1O`: 11.2 µM (active). In the case of `O=C(CSc1cccc[n+]1[O-])c1ccccc1Br`, the “activity change, negative = viability loss” value is 11.3%. Turning to `Cc1ccc(/C=[N+](\[O-])c2ccc(N(C)C)cc2)c2nsnc12`, the Potency was 9.96 µM (active). On the same count and under the same terms, with `COc1ccc2c(C)nc(Nc3nc(-c4ccccc4)cc(=O)[nH]3)nc2c1` the figure was 8.88 µM (active). Consider `COc1nc(Nc2nc3ccccc3c(=O)[nH]2)nc2ccc(C)cc12`, for which the Potency was 3.15 µM (active). The same measure, in the same setting: with `CCN(CC)CCCNC(=O)CSc1c2c(nc3cc(Cl)ccc13)CCCC2` the figure was 19.9 µM (active).

These data come from PubChem BioAssay AID493066 (National Center for Advancing Translational Sciences (NCATS), 2011).
